Experiment [1] can be described thus: AP1 Signaling Pathway (AID 357).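 Note: ME-180 reporter cells stimulated with EGF at its EC50 level; % is set by controls: 0 for no effect and ±100 for the full control effect.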 The conditions noted are these: ME-180 AP-1-bla reporter, EGF-induced, beta-lactamase ratio, 5 h. In outline:
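Modulation of EGF-driven AP-1 transcription was assessed with a beta-lactamase reporter in ME-180 cells. Compound and EC50 EGF were co-incubated 5 hours at 37 °C before 2.5-hour CCF4 loading at room temperature and dual-emission reading.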

Experiment [2] has as its target Cytochrome P450 1A2 (Homo sapiens) (UniProt P05177). Briefly: p450-cyp1a2 (AID 410; calls by dose curve; note: potency is the fitted concentration of half-maximal effect;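 for activity change, negative = inhibition: -100% = full effect of reference inhibitor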). The conditions noted are these: recombinant CYP1A2, luciferin-ME demethylation, luminescence; series mostly up to 57 µM. The procedure, abridged: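 Luminescent demethylation readout: Luciferin-ME (100uM, equal to Km) turned over by 20nM CYP1A2 for 60 min at room temperature after NADPH regeneration addition, following 10 min compound preincubation. Normalization used 57 uM furafylline as full inhibition.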

Experiment [3] can be described thus: NFAT Signaling Pathway (AID 444).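 Note: carbachol stimulus at about its EC50 of 1 µM final; % is set by controls: 0 for no effect and ±100 for the full control effect.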 The conditions noted are these: Jurkat NFAT-bla M1, carbachol, beta-lactamase ratio, 5 h. In outline: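 Jurkat cells with NFAT-driven β-lactamase reporter and co-expressed M1 receptor, stimulated with carbachol (final 1 uM, ~EC50), compound titration, 5 h at 37 °C. CCF4 loaded 1 h at RT; 460/530 nm ratio gave %activity and AC50.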

Experiment [4] in a line: Stat Signaling Pathway (AID 446).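 Note: ME-180 cervical cancer cells given 40 pM IL-6 alongside compound; SIE-controlled beta-lactamase reporter measured as 460/530 nm FRET emission ratio; % is set by controls: 0 for no effect and ±100 for the full control effect.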 The conditions noted are these: ME-180 (cervical carcinoma) SIE beta-lactamase reporter, IL-6 stimulated, 5 h; series mostly up to 17.2 µM. The procedure, abridged: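 Overnight-plated ME-180 cells bearing a STAT Inducible Element beta-lactamase reporter; 5 h co-exposure to compound and 40 pM IL-6; values normalized to 300 pM IL-6 and 125 nM JAK inhibitor controls.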

In experiment [5] the target is Glucocorticoid receptor (Homo sapiens) (UniProt P04150). Briefly: GR-GFP Redistribution (AID 450;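 active = compounds whose dose series gives a full or clear partial fitted curve of increased nuclear translocation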; note: potency is the fitted concentration of half-maximal effect). The conditions noted are these: U2OS GR-GFP nuclear translocation, laser cytometry, 2 h.
Sequence of Glucocorticoid receptor (Homo sapiens) (P04150 whole entry, looked up, the tested form may be a part): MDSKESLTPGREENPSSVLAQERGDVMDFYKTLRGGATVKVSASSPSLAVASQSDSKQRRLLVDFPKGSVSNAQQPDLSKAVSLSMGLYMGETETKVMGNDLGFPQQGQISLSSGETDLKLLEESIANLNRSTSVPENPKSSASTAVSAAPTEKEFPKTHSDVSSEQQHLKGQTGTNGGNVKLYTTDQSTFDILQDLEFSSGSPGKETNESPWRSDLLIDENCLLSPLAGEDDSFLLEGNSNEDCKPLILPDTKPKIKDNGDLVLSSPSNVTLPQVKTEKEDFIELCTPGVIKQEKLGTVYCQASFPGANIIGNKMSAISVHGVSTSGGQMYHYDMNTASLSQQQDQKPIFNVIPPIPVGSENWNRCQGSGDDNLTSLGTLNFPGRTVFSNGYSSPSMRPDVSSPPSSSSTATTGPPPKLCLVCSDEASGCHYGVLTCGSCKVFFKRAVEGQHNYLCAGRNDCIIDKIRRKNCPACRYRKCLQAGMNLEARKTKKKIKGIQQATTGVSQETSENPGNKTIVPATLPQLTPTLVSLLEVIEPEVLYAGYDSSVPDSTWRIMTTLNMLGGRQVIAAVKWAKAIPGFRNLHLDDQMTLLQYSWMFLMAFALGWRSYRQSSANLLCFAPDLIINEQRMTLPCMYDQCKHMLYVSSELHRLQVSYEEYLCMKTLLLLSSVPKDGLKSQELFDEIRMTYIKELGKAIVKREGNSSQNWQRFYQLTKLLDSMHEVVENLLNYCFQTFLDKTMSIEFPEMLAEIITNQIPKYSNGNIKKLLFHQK
Experiment [6] shares this target. As to the kind of experiment: GR-EFC Redistribution (AID 451; calls by dose curve; note: potency is the fitted concentration of half-maximal effect). The conditions noted are these: CHO-K1 GR-EFC translocation, beta-gal luminescence, 2 h. The procedure, abridged: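 CHO-K1 cells expressing nuclear EA and GR-ED fragments of b-gal; compounds titrated up to 46 uM final, 2 h at 37 C. GR nuclear translocation read as complemented b-gal luminescence after 1 h RT detection.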

The target of experiment [7] is Mitogen-activated protein kinase 10 (Mus musculus) (UniProt Q61831). As to the kind of experiment: JNK3 AlphaScreen Assay (AID 530).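 Note: kinase came from lysate of stimulated human HepG2 cells; signal reports phosphorylation of biotinylated GST-cJun 1-79 at Ser73 with 10 µM ATP; % is set by controls: 0 for no effect and ±100 for the full control effect.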 The conditions noted are these: JNK3 lysate, c-Jun phosphorylation; series mostly up to 57.1 µM. The procedure, abridged: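 Activity was read by AlphaScreen after JNK3-containing HepG2 lysate (cytokine pre-activated) phosphorylated biotinylated GST-cJun with 10 uM ATP at room temperature. Phospho-Ser73 cJun antibody with Protein-A acceptor beads provided detection.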
(In general: Alpha assays give light when donor and acceptor beads are brought close together.)

Experiment [8] can be described thus: Cell Viability - BJ (AID 421; calls by dose curve;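 note: potency is the fitted concentration of half-maximal effect; cells exposed to compound for 40 hours at 37 °C before readout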). The conditions noted are these: BJ fibroblast viability, qHTS. In outline:
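Quantitative HTS: ATP depletion in BJ cells after 40 hr compound exposure in complete culture medium, detected with CellTiter-Glo; AC50 from standard Hill fits.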

A short description of experiment [9]: Cell Viability - Jurkat (AID 426;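 active = dose-dependent loss of cell ATP signal giving a full or clear fitted curve, ranked by lower potency value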;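 note: potency is the fitted concentration of half-maximal effect; cells exposed to compound for 40 hours at 37 °C before ATP read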). The conditions noted are these: qHTS. The procedure, abridged: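 Cytotoxicity taken as drop in cellular ATP (CellTiter-Glo luminescence, 20 min room temperature) after 40 hr, 37C treatment of 5000 Jurkat Clone E6-1 cells per well; concentration-response fitted with Hill equation for AC50.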
In general terms: Quantitative high-throughput screening tests each substance at several concentrations.

The nature of experiment [10]: Cell Viability - Hek293 (AID 427;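 active = compounds whose dose-response curve shows a full or clear partial loss of cell viability, called from curve shape rather than a numeric limit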;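 note: potency is the fitted concentration of half-maximal effect; cells exposed to compound for 40 hours at 37 °C before reading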). The conditions noted are these: qHTS. In outline:
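AC50 values derive from Hill-modelled concentration-response of ATP-based luminescence, normalized between DMSO-only and 100 uM tamoxifen controls. Cells were exposed in complete culture medium for 40 hr at 37 °C before detection.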

Experiment [11] in a line: Cell Viability - HepG2 (AID 433; calls by dose curve; note: potency is the fitted concentration of half-maximal effect). The conditions noted are these: qHTS. In outline: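 HepG2 hepatocellular carcinoma cells (1500/well) were treated with compounds for 40 h at 37 °C in complete medium; intracellular ATP was read by CellTiter-Glo luminescence. Data were normalized to DMSO and 100 uM tamoxifen, and AC50 came from Hill fits.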
Experiment [12] in a line: Cell Viability - MRC5 (AID 434; calls by dose curve;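 note: potency is the fitted concentration of half-maximal effect; potency reflects cytotoxicity seen as loss of intracellular ATP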). The conditions noted are these: MRC5 lung fibroblast viability, qHTS. The procedure, abridged: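 ATP luminescence read-out (CellTiter-Glo, 20 min RT) after 40 hr, 37 °C compound exposure of 1500 MRC5 cells/well. Data normalized to DMSO (basal) and 100 uM tamoxifen (100% inhibition); AC50 from standard Hill equation.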
A short description of experiment [13]: Cell Viability - SK-N-SH (AID 435; calls by dose curve;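 note: potency is the fitted concentration of half-maximal effect; compound exposure lasted 40 h at 37 °C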). The conditions noted are these: SK-N-SH neuroblastoma cell viability qHTS. In outline:
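SK-N-SH human neuroblastoma cells (1500/well) were exposed to compounds in complete medium for 40 h at 37 °C, and intracellular ATP was then measured by CellTiter-Glo luminescence. AC50 was taken from Hill fits, normalized to DMSO and 100 uM tamoxifen.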

Experiment [14] can be described thus: Cell Viability - N2a (AID 540; active = well fitted curve in the direction sought with a large enough effect; an effect the other way counts as inactive or inconclusive;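 note: plate controls were DMSO alone for no effect and tamoxifen control for full effect; nearly all actives have a fitted effect of over 45% in size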). The conditions noted are these: N2a mouse neuroblastoma cell viability; series mostly up to 92.2 µM. The procedure, abridged:
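CellTiter-Glo ATP luminescence, read 20 min after reagent at room temperature, reported viability following 40 h compound treatment at 37 °C. N2a mouse neuroblastoma cells seeded 1500/well; Hill equation gave AC50.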

A short description of experiment [15]: Cell Viability - NIH 3T3 (AID 541; active = well fitted curve in the direction sought with a large enough effect; an effect the other way counts as inactive or inconclusive;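 note: plate controls were DMSO alone for no effect and tamoxifen positive control for full effect; nearly all actives have a fitted effect of over 25% in size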). The conditions noted are these: NIH 3T3 cell viability, qHTS; series mostly up to 92.2 µM. In outline: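 Intracellular ATP (CellTiter-Glo luminescence, 20 min at room temperature) measured after 40 hr compound exposure at 37 °C of 1000 NIH 3T3 mouse fibroblasts/well in complete medium; AC50 derived by Hill-equation modelling of qHTS concentration-response curves.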

Experiment [16] can be described thus: Cell Viability - HUV-EC-C (AID 542; active = well fitted curve in the direction sought with a large enough effect; an effect the other way counts as inactive or inconclusive; note: % is set by controls: 0 for no effect and ±100 for the full control effect; nearly all actives have a fitted effect of over 35% in size). The conditions noted are these: HUV-EC-C endothelial cell viability, qHTS; series mostly up to 92.2 µM. In outline: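 CellTiter-Glo luminescence measured ATP loss in HUV-EC-C cells (1000/well) after 40 hr compound exposure at 37 °C, in complete culture medium. Concentration-response data were Hill-fitted to give AC50.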

The nature of experiment [17]: Cell Viability - Renal Proximal Tubule (AID 545; active = well fitted curve in the direction sought with a large enough effect; an effect the other way counts as inactive or inconclusive;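 note: 0% = DMSO only and -100% = 100 µM tamoxifen; nearly all actives have a fitted effect of over 40% in size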). The conditions noted are these: renal proximal tubule cells viability, primary cells of rat origin; series mostly up to 91.7 µM. In outline:
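Primary rat renal proximal tubule cells (1000/well) were treated with compounds for 40 hr at 37 °C in complete medium. Intracellular ATP was measured by CellTiter-Glo luminescence, and AC50 values came from Hill-equation fits of concentration-response data.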

“And” between values parts separate entries of the source, which are not always exact repeats. Equal entries are not always repeated. Values without a mark were called inactive. Inconclusive results are not listed. The source made the active and inactive calls. Unless noted, calls come from the whole dose curve; as a rule, active = well fitted curve in either direction with a large enough effect (not every such curve was filed as active); inconclusive = small, poorly fitted or top-dose-only effect, or another doubt; inactive = flat fitted curve, though single readings scatter. Bounds are passed on as bounds.

Sequence of Cytochrome P450 1A2 (Homo sapiens) (P05177 whole entry, looked up): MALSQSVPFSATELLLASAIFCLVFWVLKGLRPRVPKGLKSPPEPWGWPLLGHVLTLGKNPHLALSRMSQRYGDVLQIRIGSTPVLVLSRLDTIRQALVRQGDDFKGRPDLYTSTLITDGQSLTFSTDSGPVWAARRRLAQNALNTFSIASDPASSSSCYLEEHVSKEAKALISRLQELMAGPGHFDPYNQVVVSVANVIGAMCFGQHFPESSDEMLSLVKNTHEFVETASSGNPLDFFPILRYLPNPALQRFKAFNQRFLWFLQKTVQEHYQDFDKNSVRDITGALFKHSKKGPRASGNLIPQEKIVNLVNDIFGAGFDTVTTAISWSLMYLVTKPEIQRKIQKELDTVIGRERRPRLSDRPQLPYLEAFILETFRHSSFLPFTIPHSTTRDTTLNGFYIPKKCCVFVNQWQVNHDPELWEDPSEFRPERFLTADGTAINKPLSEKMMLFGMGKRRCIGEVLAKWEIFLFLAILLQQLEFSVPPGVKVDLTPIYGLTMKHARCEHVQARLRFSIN

In the case of `Cc1ccc(N(CC2=NCCN2)c2cccc(O)c2)cc1`, the activity change, negative = inhibition was 6.96% and 4.13% and 12.9% in experiment [1] (at 17.2 µM (top of the series)); 18% in [1] (at 38 µM (top of the series)); -19.1% and -11.9% and 3.66% in [3] (at 17.2 µM (top of the series)); -12.9% in [3] (at 38 µM (top of the series)). The Potency entry in experiment [2] is “inactive”. Also, the result in experiment [4] and in experiment [7] was inactive. Besides, the Potency in experiment [5] was > 46 µM and > 20.6 µM; in experiment [6] it was > 46 µM and > 20.6 µM.

As to `Clc1cccc(Cl)c1NC1=NCCN1`, the activity change, negative = inhibition is -0.203% in experiment [1] (at 17.2 µM (top of the series)), 4.79% in experiment [1] (at 38 µM (top of the series)), -11.5% in experiment [3] (at 17.2 µM (top of the series)) and -5.97% in experiment [3] (at 38 µM (top of the series)). Besides, in [2], the Potency entry is “inactive”. In addition, the molecule was called inactive in experiment [4] and in experiment [7]. For the same molecule, the Potency was > 46 µM and > 20.6 µM in [5]; > 46 µM and > 20.6 µM in experiment [6].

For the molecule `Nc1ccc(S(=O)(=O)Nc2ccnn2-c2ccccc2)cc1`, the activity change, negative = inhibition in [1] (at 17.2 µM (top of the series)) is 1.79%; in experiment [1] (at 38 µM (top of the series)) it was 4.55%; in experiment [3] (at 17.2 µM (top of the series)) it was -4.12%; in experiment [3] (at 38 µM (top of the series)), 1.19%. The Potency entry in experiment [2] was “inactive”. Moreover, the call in experiment [4] and in [7] was inactive. Further, the Potency in experiment [5] is > 46 µM and > 20.6 µM; in experiment [6] it was > 46 µM and > 20.6 µM.

Turning to `NC(N)=NC(=O)c1nc(Cl)c(N)nc1N`, the activity change, negative = inhibition in experiment [1] (at 17.2 µM (top of the series)) was 2.66% and -5.39%; in experiment [1] (at 38 µM (top of the series)), -2.62%; in experiment [3] (at 17.2 µM (top of the series)), 8.59% and -17.4%; in experiment [3] (at 38 µM (top of the series)), -2.5%. The Potency in experiment [2] was 12.6 µM (active) and 6.31 µM (active); in [8] it was greater than 92 µM; in experiment [9], greater than 92 µM; in experiment [10], greater than 92 µM; in experiment [11], greater than 92 µM; in [12], greater than 92 µM. Also, the Potency in experiment [13] was greater than 92 µM; in [5], > 46 µM and > 20.6 µM; in experiment [6] it was > 46 µM and > 20.6 µM. The molecule was called inactive in experiment [4], in [7], in experiment [14], in [16] and in experiment [17]. The Potency result in [15] was “inactive”.

`O=c1n(CCCN2CCN(c3cccc(Cl)c3)CC2)nc2ccccn12`: the activity change, negative = inhibition in [1] (at 17.2 µM (top of the series)) was -7.19% and -2.29%; in experiment [1] (at 38 µM (top of the series)), -2.63%; in [3] (at 17.2 µM (top of the series)), -9.78%; in experiment [3] (at 38 µM (top of the series)) it was -3.74%. The Potency result in [2] is “inactive”. The molecule was called inactive in experiment [4] and in experiment [7].

With `CCCCNc1cc(C(=O)O)cc(S(N)(=O)=O)c1Oc1ccccc1`, the activity change, negative = inhibition in experiment [1] (at 17.2 µM (top of the series)) is 2.74% and -1.68%; in [1] (at 38 µM (top of the series)), -1.83%; in [3] (at 17.2 µM (top of the series)) it was 1.71% and -0.748%; in experiment [3] (at 38 µM (top of the series)) it was 7.04%. Besides, the result in [4] and in experiment [7] was inactive.

With `CNC[C@H](O)c1cccc(O)c1`, the activity change, negative = inhibition in experiment [1] (at 17.2 µM (top of the series)) is -10.2%; in experiment [1] (at 38 µM (top of the series)), -17.9%; in experiment [3] (at 17.2 µM (top of the series)), -25.3%; in experiment [3] (at 38 µM (top of the series)), -0.528%. For the same molecule, the result in experiment [4] and in [7] was inactive.

`Cc1[nH]c(=O)c(C#N)cc1-c1ccncc1`: the activity change, negative = inhibition in experiment [1] (at 17.2 µM (top of the series)) was 8.13%; in experiment [1] (at 38 µM (top of the series)), -0.284%; in experiment [3] (at 17.2 µM (top of the series)), -20.1%; in experiment [3] (at 38 µM (top of the series)), -0.614%. The molecule was classed as inactive in experiment [4] and in experiment [7].

In the case of `N=c1nc(N2CCCCC2)cc(N)n1O`, the activity change, negative = inhibition in experiment [1] (at 17.2 µM (top of the series)) was -4.3% and 1.82%; in [1] (at 38 µM (top of the series)), 2.17%; in experiment [3] (at 17.2 µM (top of the series)) it was -4.8%; in [3] (at 38 µM (top of the series)), 7.52%. For the same molecule, the Potency result in experiment [2] was “inactive”. For the same molecule, the outcome in [4] and in [7] was inactive. Besides, the Potency in experiment [5] is > 46 µM and > 20.6 µM; in [6], > 46 µM and > 20.6 µM.

Take `Nc1nc2ccc(OC(F)(F)F)cc2s1`: the activity change, negative = inhibition is 7.09% and 1.61% in experiment [1] (at 17.2 µM (top of the series)); -15% in [1] (at 38 µM (top of the series)); 0.982% and -0.48% in experiment [3] (at 17.2 µM (top of the series)); 13.4% in experiment [3] (at 38 µM (top of the series)). The result in [4] and in [7] was inactive. In addition, the Potency in experiment [5] is > 46 µM and > 20.6 µM; in experiment [6], > 46 µM and > 20.6 µM.

Values taken from PubChem BioAssay (NCATS).
